# PubChem BioAssay (NCI)
# Compounds without any hit were thinned out: in the full panel of roughly 83,000, 20% have a hit.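 96-well plates, one dose, 48 hours. Percent growth reported; active if below 10.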 A number with no mark means an inactive call. Activity calls are given as the source filed them.
# Tested on: MDA-MB-468 breast
# Assay: NCI-60 one-dose screen, 48 h (100 = growth as untreated, 0 = no growth, -100 = all killed)
# Settings: 10 µM unless noted
row,Structure (SMILES),growth
1,COC(=O)C1CCCN(S(=O)(=O)/N=C2\NC(=O)NC2=C(Cl)Cl)C1 (stereo not given),32.8%
2,CC(C)(C)c1nc(-c2cccc(NS(=O)(=O)c3c(F)cccc3F)c2F)c(-c2ccnc(N)n2)s1,140%
3,CCC1(C)OC(=O)NC1=O (stereo not given),107%
4,COc1cc(-c2nc3ccccc3[nH]2)ccc1OCC(=O)N=Nc1c(O)[nH]c2ccc(Cl)cc12,-78.9% (active)
5,Nc1cc2c(cc1C(=O)c1cccc(F)c1)OCCO2,93.8%
6,Cc1ccc(-c2nc(C#N)c(S(=O)(=O)NCCO)o2)cc1,37.1%
7,CC1SC(c2c(Cl)cccc2Cl)N(NC(=O)c2[nH]c3ccc(F)cc3c2-c2ccccc2)C1=O (stereo not given),66.8%
8,COc1ccc(-c2cn(-c3cccc(C(=O)/C=C/c4cc(OC)c(OC)c(OC)c4)c3)c(=O)[nH]2)cc1OC,98.1%
9,CCN1C(=O)N(CC)C2C1NN=c1s/c(=C3\C(=O)N(C4CCCC4)c4ccccc43)c(=O)n12 (stereo not given),-43.2% (active)
10,CCCCN(CCCC)CC(O)c1ccc(OCc2ccccc2)c2ccccc12 (stereo not given),114%
11,CCN1CCN(C(=O)[C@]23CC[C@@H](C)[C@H](C)[C@H]2C2=CC[C@@H]4[C@@]5(C)C/C(=C/c6cccc(OC)c6OC)C(=O)C(C)(C)[C@@H]5CC[C@@]4(C)[C@]2(C)CC3)CC1,16.4%
12,CCN(CC)CCn1c2ccc(O)cc2c2sc3cc(OC)ccc3c(=O)c21,33.8%
13,COc1ccc(/C=C/c2nc(-c3n[nH]c(=O)n3-c3ccccc3)c3ccccc3n2)cc1,100%
14,COc1ccc(/C(=C\c2cc(OC)c(OC)c(OC)c2)C(=O)N2CCN(c3ccccc3)CC2)cc1O,96.8%
15,O=c1[nH]c(-c2ccccn2)nc2sc3c(c12)CCCCC3,50%
16,CCOC(=O)c1cccc(NC2=C(Cl)C(=O)C(C)=C(C)C2=O)c1,-20.6% (active)
17,Clc1ccc2c(NCCCN3CCOCC3)c3oc4ccccc4c3nc2c1,35.7%
18,COc1cc(/C=C2\CN(C)C/C(=C\c3cc(CN4CCCCC4)c(O)c(OC)c3)C2=O)cc(CN2CCCCC2)c1O,13%
19,O=C(CSC1CCc2ccccc21)N/N=C/c1ccccc1O (stereo not given),33.9%
20,Nc1ccc(C(=O)/C=C/c2ccccc2)cc1,87.4%

row,Structure (SMILES),growth
1,C=CCN1C(=O)/C(=c2\sc3n(c2=O)C2C(NN=3)N(CC)C(=O)N2CC)c2ccccc21 (stereo not given),16.3%
2,Cc1ccc(C2C=C(c3ccc(Cl)cc3)N=C3SC=CN32)c(Br)c1 (stereo not given),69.7%
3,CCOP(=O)(NC(c1ccccc1)c1ccccc1)OCC,104%
4,COc1cccc(C(=O)NNC(=O)c2cccc3ccccc23)c1,111%
5,Fc1ccc2nc(-c3ccc(-c4noc(-c5ccc(Cl)cc5)n4)cc3)[nH]c2c1,110%
6,CCOC(=O)NC(=S)n1oc(=O)c2ccccc21,106%
7,O=C1c2ccccc2C(=O)N1OCc1ccccc1,125%
8,COC(=O)/C=C1\Sc2cc(F)ccc2NC1=O,99.8%
9,COc1ccc2c(c1)Oc1nc(N)c(C#N)c(N)c1C2Sc1ccc(O)cc1 (stereo not given),18.8%
10,O=C(Nc1nc2ccc(O)cc2s1)c1cccc(C(F)(F)F)c1,84.6%
11,CN1C(=O)N(C)C2C1NC(=S)N2/N=C/C=C/c1ccccc1[N+](=O)[O-] (stereo not given),6.39% (active)
12,CN(C)CCCC1(c2ccc(F)cc2)OCc2cc(-c3cccc4[nH]ccc34)ccc21 (stereo not given),-34.5% (active)
13,CCn1c(Sc2nnc(Nc3ccccc3)s2)nc2c1c(=O)n(C)c(=O)n2C,91.8%
14,Nc1ccc(Sc2ccc3c4c2cccc4c(=O)n2c4ccccc4nc32)cc1,43.5%
15,CCOc1ccc(/C=N/Nc2cc(C)nc3ccc(Br)cc23)cc1,65.2%
16,NS(=O)(=O)c1ccc(-c2cc(-c3nnc(SCC(=O)Nc4ccc(C(=O)/C=C/c5ccc(Cl)cc5)cc4)n3-c3ccccc3)c3ccccc3n2)cc1,84.5%
17,CC(C)C(=O)Cc1cnccn1,119%
18,COc1ccc([C@H]2c3cc(OC)c(OC)cc3C=C(C=O)C2CO)cc1OC (stereo not given in full),41%
19,COc1ccc(-c2cc(-c3ccc(Cl)cc3)nc(SCCCCCCC(=O)NO)n2)cc1,12.7%
20,O=S1(=O)c2ccccc2Oc2ccccc21,96.4%
